Screens: PubChem BioAssay, The Scripps Research Institute Molecular Screening Center
TEAD-YAP inh = TEAD-YAP interaction inhibition. HEK-TIYL cells, TEAD-Gal4/YAP UAS-luciferase luminescence. inhibition, % at 9.12 µM. 1.4% of 640,000 active. AID 1259422; in the data active means inhibition above about 32%;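 further: 0% = median of test compound wells and 100% = reference inhibitor wells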
FBW7 activator = activators of human E3 ligase FBW7; Q969H0; AlphaScreen FBW7–phospho-cyclin E peptide binding, activator screen; normalized activity (activation), % at 26.1 µM; 0.13% of 650,000 active; in the data active means normalized activity above about 1.9%;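 further: purified mutant Fbw7 with reduced substrate affinity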
MITF inh = human MITF inhibition, primary screen. O75030. 0.91% of 650,000 active. inhibition, % at 2.6 µM. AlphaScreen MITF homodimerization, bead proximity signal; in the data active means inhibition above about 50%;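 further: 0% = vehicle wells with protein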
GPR151 activ = human GPR151 activation | Q8TDV0 | PathHunter beta-arrestin GPR151 cells, luminescence | activation, % at 11.2 µM | 1% of 650,000 active; in the data active means activation above about 4.9%;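 further: 0% = median of compound wells and 100% = cells with positive control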
Target sequence (Q8TDV0 whole entry, looked up): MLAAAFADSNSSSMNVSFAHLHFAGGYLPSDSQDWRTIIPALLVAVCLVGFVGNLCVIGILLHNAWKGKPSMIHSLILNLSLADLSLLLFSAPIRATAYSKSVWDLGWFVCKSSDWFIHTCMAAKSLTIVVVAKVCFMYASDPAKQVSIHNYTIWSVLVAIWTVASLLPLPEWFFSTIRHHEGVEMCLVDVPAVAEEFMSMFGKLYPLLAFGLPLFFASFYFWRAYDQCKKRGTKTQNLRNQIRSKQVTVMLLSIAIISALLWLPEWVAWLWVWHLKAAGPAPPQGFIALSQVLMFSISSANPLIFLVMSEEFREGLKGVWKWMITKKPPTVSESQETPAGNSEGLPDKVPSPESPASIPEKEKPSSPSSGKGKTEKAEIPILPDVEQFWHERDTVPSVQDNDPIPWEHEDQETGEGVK
GPR151 conf act = human GPR151 activation, confirmation screen. activation, % at 11.2 µM. GPR151 PathHunter beta-arrestin cells, luminescence, 90 min; % of EA-reagent control over plate median. 6,700 tested, under 10 active. AID 1508609. shares compounds with GPR151 activ;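 active means mean percent activation across replicates above the confirmation screen cutoff of 4.91%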
GPR119 ag = activates human GPR119 in a GPR151 counter-screen. shares compounds with GPR151 activ. GPR119 PathHunter beta-arrestin cells, luminescence, 90 min; 0 = compound-well median, 100 = enzyme-acceptor control. 0.3% of 6,700 active. activation, % at 11.2 µM;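 active means mean percent activation in the counterscreen above 29.09%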;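 further: counterscreen on off-target GPR119 to flag nonselective hits from the GPR151 activator screen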
The depositor's hits bear a star; . = not tested or not shown. A selection: hits, their analogues and other compounds. The true share with any hit is near 3.5%.

SMILES | TEAD-YAP inh | FBW7 activator | MITF inh | GPR151 activ | GPR151 conf act | GPR119 ag
NC(CCCCNC(=O)c1ccccc1)C(=O)O (stereo not drawn) | 4.8 | -0.1 | 7.1 | 5.0* | -0.7 | -9.8
CNC(=O)c1ccccc1Nc1cc(Nc2ccc3[nH]nc(C4=CCNCC4)c3c2)ncc1C(F)(F)F | -36.1 | 0.3 | 2.4 | 0.7 | . | .
N#C/C(=C/Nc1ccc(F)c([N+](=O)[O-])c1)c1nc(-c2ccccc2)cs1 | 7.3 | -0.1 | 10.7 | 3.5 | . | .
Cc1cc(/C=c2/sc3nc4ccccc4n3c2=O)c(C)n1-c1ccc(Cl)c(Cl)c1 | 7.3 | 0.4 | 5.2 | 1.2 | . | .
O=c1[nH]c(CN2CCOCC2)nc2scc(-c3cccs3)c12 | -4.2 | 0.0 | -12.0 | -0.1 | . | .
CCCOc1ccc(-c2ccc(-c3nc(-c4ccccn4)no3)cc2)cc1 | 5.4 | 0.0 | 8.2 | -1.8 | . | .
O=C(CCC/C=C\C[C@@H]1[C@@H](/C=C/[C@@H](O)CCc2ccccc2)[C@H](O)C[C@@H]1O)NC(CO)CO | . | . | -17.5 | 1.0 | . | .
Cc1cc(Cl)ccc1OCC(=O)Nc1ccc(Cl)cn1 | -29.1 | 0.0 | 8.7 | -0.2 | . | .
COC(=O)c1[nH]c2ccccc2c1Cl | -7.9 | 0.0 | 6.3 | 0.0 | . | .
c1ccc(Nc2nc(Nc3nccc4ccccc34)nc3c2ncn3-c2ccsc2)cc1 | -10.4 | -0.1 | 2.9 | -0.8 | . | .
CCc1ccc(NC(=O)CCc2ccc(CC)o2)cc1 | -13.7 | -0.1 | 0.7 | 8.5* | -0.4 | -3.8
N#Cc1nc(-c2ccc([N+](=O)[O-])cc2)oc1NCC1CCCO1 (stereo not drawn) | -0.1 | -0.1 | 6.5 | -2.2 | . | .
CC1CN2C(=O)Cc3c(S(=O)(=O)NCc4cccs4)ccc(c32)S1 (stereo not drawn) | 8.4 | 0.4 | 9.1 | -1.3 | . | .
COc1ccc(-c2cc(=O)oc3c(O)c(O)ccc23)cc1 | 13.6 | -0.3 | -2.9 | 8.2* | -0.6 | 0.8
COc1ccc(OC)c(C2=NOC(C(=O)NCc3cccnc3)C2)c1 (stereo not drawn) | 1.0 | 0.3 | -13.2 | 6.3* | 0.8 | 5.7
Cc1cccc(-n2ncc3c(N4CCN(c5ccccc5)CC4)ncnc32)c1 | -7.5 | 0.1 | -3.6 | -0.4 | . | .
Cc1cc(Nc2cc(F)ccc2C)n2nc(C)nc2n1 | 14.7 | 0.2 | 16.1 | 7.1* | -0.9 | -6.3
c1ccc(Oc2nc(NC3CC3)c3ncn(-c4ccsc4)c3n2)cc1 | 87.6* | -0.2 | -8.6 | 6.6* | 3.9 | 45.8*
O=C(COc1ccc(Cl)cc1Cl)NC1CC2CCC1C2 (stereo not drawn) | -5.8 | 0.5 | -3.7 | 5.3* | -0.4 | 8.8
O=C(Nc1nc2c(s1)CCc1ccccc1-2)c1ccco1 | -25.3 | -0.2 | -25.2 | 0.0 | . | .
COc1cccc(C2(NC(=O)c3snnc3C)CCCC2)c1 | 9.2 | 0.1 | 5.0 | 1.0 | . | .
COc1ccc(C(=O)Nc2ccnn2C2CCN(Cc3cn(C)nc3C)CC2)cc1 | 1.9 | 0.0 | 9.4 | 5.6* | 1.6 | -14.5
COc1ccc(CC2(CCC(=O)N[C@H](C)c3ccc(OC)cc3)CCC(=O)N2)cc1 (stereo partly drawn) | 6.7 | -0.1 | -4.2 | 5.1* | -0.9 | -6.7
CC(C)CCNC(=O)CSc1nc(Nc2ccc3c(c2)OCO3)c2ccccc2n1 | 10.0 | 0.7 | 1.2 | 0.0 | . | .
NC(=O)COC(=O)/C=C/c1ccc(Cl)cc1 | 3.1 | 0.0 | 3.1 | 5.6* | 0.4 | 0.0
SMILES | TEAD-YAP inh | FBW7 activator | MITF inh | GPR151 activ | GPR151 conf act | GPR119 ag
CC(=O)c1cccc(-c2nc(NC3CC3)c3ncn(C4CCCCC4)c3n2)c1 | -5.5 | 0.0 | 15.0 | 9.4* | -0.6 | -7.2
CCCN(CCC)CCCNC(=O)C(=O)Nc1ccc(I)cc1 | 3.1 | 0.1 | -1.1 | 10.9* | 0.1 | -0.1
COC(=O)c1ccc(NC(=O)CC2C(=O)N(c3ccc(OC)cc3)C(=S)N2CCCN2CCC(Cc3ccccc3)CC2)cc1 (stereo not drawn) | -5.9 | -0.1 | 9.6 | 0.6 | . | .
COC(=O)c1ccc(OCC2c3cc(OC)c(OC)cc3CCN2C(=O)c2cc([N+](=O)[O-])ccc2Cl)cc1 (stereo not drawn) | -14.2 | -0.1 | -4.8 | -0.7 | . | .
CCC(C)NC(=O)CN(c1cccc(C(F)(F)F)c1)S(=O)(=O)c1ccccc1 (stereo not drawn) | 6.1 | 0.0 | -10.4 | 10.0* | 0.1 | 3.2
O=C(Nc1ccccc1OC(F)(F)F)c1cccs1 | -5.7 | 1.2 | 12.0 | -0.9 | . | .
COc1ccccc1OCCOc1ccc(Cl)cc1C=O | -16.8 | -0.1 | 9.9 | -0.9 | . | .
O=C(/C=C/c1ccccc1)N1CCN(C2=NN=C(c3ccccc3)CS2)CC1 | -20.9 | -0.4 | 0.9 | 6.2* | -1.3 | -4.7
Cc1csc(SCC(=O)Nc2ccccn2)n1 | -3.4 | 0.0 | 2.0 | 6.2* | -0.8 | -11.7
NC(=O)C1(N2CCCCC2)CCN(C(=O)Nc2ccc(F)cc2F)CC1 | -3.0 | 0.0 | 3.4 | 5.9* | 0.8 | 4.6
CC1(C)CC(=O)C2=C(C1)OC(c1ccc(Cl)cc1Cl)C(C#N)=C2N (stereo not drawn) | 8.3 | 0.2 | -3.8 | 10.4* | 0.9 | 11.1
COC(=O)c1ccc(N2C(=O)c3ccc(NC(C)=O)cc3C2=O)cc1 | 5.0 | 0.0 | 3.9 | 11.1* | -1.3 | -12.1
COc1cc(/C=N/NC(=O)CCN2CCN(C)CC2)ccc1O | -4.4 | 0.3 | 22.8 | 0.0 | . | .
COc1ccc(-c2nc(NC(C)=O)sc2C)cc1OC | 12.2 | 0.4 | 12.1 | 6.0* | -0.7 | -8.3
Cc1ccc(C)c(N2C(=O)CC(SCC(N)C(=O)O)C2=O)c1 (stereo not drawn) | 4.2 | -0.3 | 5.8 | 2.1 | . | .
CC1CCCCC1NS(=O)(=O)c1ccc(F)c(C(=O)Nc2ccc(Cl)cc2F)c1 (stereo not drawn) | -3.4 | 0.1 | 0.9 | -8.2 | . | .
Cc1noc(C)c1-c1nc(NCCOc2ccccc2)c2ncn(CCN3CCCC3=O)c2n1 | 5.4 | 0.0 | 10.7 | 6.1* | -0.2 | -7.7
O=C(NCCCN1CCCC1=O)c1cccc(-c2ccc(C(=O)NC3CC3)cc2)c1 | -8.0 | 0.0 | 14.1 | 6.1* | 1.2 | -1.1
COc1ccc(CC(=O)Nc2cc(C)on2)cc1 | 4.2 | 0.2 | 18.0 | -0.7 | . | .
N#Cc1ccc(C(=O)Nc2cccc(F)c2)c(F)c1 | 2.2 | 0.1 | 7.1 | 3.1 | . | .
CC(C)CCNC(=O)C1CCC(=O)N1C(C)C (stereo not drawn) | -5.9 | -0.1 | 8.2 | 5.2* | 0.5 | 3.8
CN1C(=O)/C(=C\c2nc3ccccc3c(=O)n2CCCO)c2ccccc21 | 4.3 | 0.1 | 0.7 | -1.3 | . | .
Nc1ccc2nc(SCC(=O)c3ccc(Cl)cc3)sc2c1 | -3.5 | 0.1 | 14.4 | 6.6* | -0.2 | -1.5
O=Cc1cc(Cl)ccc1OCC(=O)Nc1ccc(F)cc1 | -57.2 | 0.1 | 8.2 | 11.0* | -0.7 | 2.9
CCN(CCO)c1cc(NC(C)C)c2c3c(onc13)-c1ccccc1C2=O | 11.6 | -0.3 | 24.4 | 7.1* | 0.9 | 13.3
CN(C)c1ccc(/C=N\NC(=O)Cc2cccs2)cc1 | -64.5 | 0.1 | 10.6 | 1.1 | . | .
